# In the library only some 2.5% were active in any assay of this set; here they are far more common.
# p53ts 39C kill: kills p53ts cells at the nonpermissive temperature | H1299-p53A138V viability at 39C, ATP luminescence, 24 h | Potency, µM (titrated, usually from 46.1 µM), usual class: cytotoxic | hit rate 1.5% among 130,000 | AID 902; also: nearly all actives have a fitted effect of over 55% in size
# FLuc inh: blocks Photinus pyralis firefly luciferase activity; P08659; purified firefly luciferase, luminescence, 8 min; Potency, µM (top dose mostly 57.1 µM), most hits filed as inhibitors; hit rate 2.2% among 72,000; also: nearly all actives have a fitted effect of over 40% in size
# Target sequence (P08659 whole entry, looked up): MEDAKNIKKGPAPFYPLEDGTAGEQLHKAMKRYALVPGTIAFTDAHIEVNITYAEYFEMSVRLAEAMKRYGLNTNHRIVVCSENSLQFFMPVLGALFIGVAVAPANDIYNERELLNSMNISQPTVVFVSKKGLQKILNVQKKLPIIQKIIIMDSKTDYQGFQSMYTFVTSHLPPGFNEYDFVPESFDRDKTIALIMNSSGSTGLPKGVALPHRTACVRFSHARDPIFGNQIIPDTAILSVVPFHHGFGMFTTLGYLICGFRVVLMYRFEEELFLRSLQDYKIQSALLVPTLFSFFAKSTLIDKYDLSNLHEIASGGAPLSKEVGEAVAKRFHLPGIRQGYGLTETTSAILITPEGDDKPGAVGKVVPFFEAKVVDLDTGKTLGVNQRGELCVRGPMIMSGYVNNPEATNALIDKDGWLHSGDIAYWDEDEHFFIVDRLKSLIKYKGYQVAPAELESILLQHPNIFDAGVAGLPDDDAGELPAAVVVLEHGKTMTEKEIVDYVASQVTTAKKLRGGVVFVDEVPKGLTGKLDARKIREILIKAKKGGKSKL
#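 Compounds were tested as concentration series (qHTS) against purified P. pyralis luciferase with luciferin and 10 uM ATP in 50 mM imidazole pH 7.2, 50 mM KCl, 7 mM MgCl2, 0.01% Tween 20, 0.05% BSA. Luminescence was read after 8 min at ambient temperature.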
# p53ts 32C tox: cytotoxicity in p53ts cells at permissive temperature; H1299-p53A138V at 32C, ATP luminescence viability, 24 h; Potency, µM (series often up to 46.1 µM), most hits filed as cytotoxic; hit rate 0.93% among 130,000; AID 924; also: nearly all actives have a fitted effect of over 55% in size
#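 ATP-content luminescence (ATPlite) read-out after 24 h compound exposure at 32C in H1299-p53A138V cells (600/well). Tested up to 46 uM. Normalized to DMSO (0%) and 100 uM tamoxifen (100% killing); Hill-fit AC50.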
# Numbers stand for hits; . = inactive; ? = inconclusive; / = not tested or not shown; [ ] = another dose, or the depositor's remark. Calls follow the shape of the dose curve; as a rule, active = well fitted curve in the direction sought with a large enough effect; inconclusive = small, poorly fitted or top-dose-only effect, or another doubt; inactive = no such curve, though single readings can be large; an effect the other way counts as inactive or inconclusive.
SMILES,p53ts 39C kill,FLuc inh,p53ts 32C tox
CN1C[C@H](C(=O)N[C@]2(C)O[C@@]3(O)[C@H]4CCCN4C(=O)[C@@H](Cc4ccccc4)N3C2=O)C[C@H]2c3cccc4[nH]cc(c34)C[C@@H]21,/,.[11.4 µM],/
NC(=O)c1ccccc1NC(=O)c1ccc(-c2ccc(Br)cc2)o1,.,/,.
CCCCCN=Cc1c(C)[nH]n(-c2nc3ccccc3s2)c1=O,0.79µM,7.9µM,1µM
CCOc1ccc(CCNC(=O)Cn2c(-c3cccs3)cc3ccccc32)cc1,/,/,.
Cn1c(O)c(N=N/C(=N/c2ccccn2)c2ccccn2)c2cc(Br)ccc21,.,/,.
O=C1CC(c2ccc3c(c2)OCO3)Sc2nc3ccccc3n21 (stereo not drawn),13µM,4µM,13µM
COC(=O)c1sc(NC(=O)COc2ccccc2OC)nc1C,.,.,.
COc1ccc(-c2nc(SCC(=O)N3CCC(C)CC3)n[nH]2)cc1,.,/,.
Nc1nc(=O)c2[nH]cnc2n1O,.[9.22 µM],.[11.4 µM],.[9.22 µM]
Cc1[nH]c2ccccc2c1SCC(=O)N1CCOCC1,13µM,.,.
Cc1cccc(CNC(=O)c2ccc(NC(=O)N3CCSc4ccccc43)cc2)c1,.,/,.
Cc1ccc(NC(=O)Cc2coc3c(C)c(C)ccc23)c(C)c1,.,/,.
CC(C)NC(=O)c1cc2ccccc2o1,.,/,.
CSc1ccc(CNc2ccccn2)cc1,.,16µM,?
CCc1ccc(C2=NN(CCC(=O)NCCc3ccccc3)C(=O)CC2)cc1,.,/,.
CCc1nnc(NC(=O)c2c(OC)cccc2OC)s1,.,.,.
COc1cccc(-n2cc(C(=O)NCc3ccccc3OC)c3ccccc3c2=O)c1,?,/,.
Cc1ccc(-c2cc(C(=O)Nc3cccnc3)c3ccccc3n2)o1,.,7.94µM,.
CC(NC(=O)COC(=O)CCNC(=O)c1ccco1)C12CC3CC(CC(C3)C1)C2 (stereo not drawn),.,.,.
COc1ccc2nc3c(cc2c1)Cc1ccccc1-3,0.794µM,/,0.794µM
c1ccc(C2=Nn3c(nnc3-c3n[nH]c4c3CCC4)SC2)cc1,.,.,.
CC(C)Oc1cc(O)c2c(=O)c(-c3ccc(O)cc3)coc2c1,?,12.6µM,?
O=C(NCc1ccncc1)c1ccc(Br)cc1,.,.,.
COC(=O)Cc1c(C)nc2nc(-c3ccc(C)cc3)[nH]n2c1=O,?,/,10µM
O=C(N/N=C\c1ccc2c(c1)CCC2)c1ccccc1O,.[9.22 µM],3.2µM,?
SMILES,p53ts 39C kill,FLuc inh,p53ts 32C tox
COc1ccc(O)c(-c2cc(-c3cccs3)[nH]n2)c1,.,15.8µM,.
CCOc1ccc2c(c1)sc(N)[n+]2Cc1cc(C)cc2cccnc12,.,/,.
O=C(Nc1ccc2nccnc2c1)c1cnccn1,.,.,.
COCCN(CCOC)c1nc(C)nc2c1nc(-c1ccccc1)n2CCCN(C)C,.,/,.
O=C(Nc1ccccc1C(=O)NCc1ccco1)c1ccccc1,.,.,.
O=C(O)C[C@H](Nc1ccccc1)C(=O)O,.[9.22 µM],.[11.4 µM],.[9.22 µM]
C[C@@H]1OC2C3=C(C(=O)[C@H]4O[C@@H]4[C@H]3O)[C@@H]1[C@H]1[C@H](C)OC=C3[C@H](O)[C@H]4O[C@H]4/C(=N\OCc4ccccc4)[C@@]321,4µM,.[11.4 µM],.[9.22 µM]
O=C(Nc1cccnc1)Nc1ccc(F)c(Cl)c1,.,20µM,?
Cn1c(SCc2nc3ccccc3c(=O)[nH]2)nnc1-c1ccco1,.,.,.
CN(C(=O)c1ccccc1)c1nc2ccccc2s1,12.6µM,6.31µM,10µM
COc1cccc(CCc2ccccc2OCC[C@@H]2C[C@@H](O)CN2C)c1,13µM,/,?
Cc1ccc(CNC(=O)CSc2nc3ccsc3c(=O)n2Cc2ccccc2F)cc1,.,/,.
CCS(=O)(=O)c1cccc(C(=O)N2CCN(c3nc4c(C)ccc(Cl)c4s3)CC2)c1,?,/,.
CCOc1ccc(C2CC(=O)NC(NC(=O)c3cccc(Cl)c3)=N2)cc1 (stereo not drawn),/,/,.
Cc1cc(NCCN2CCOCC2)n2ncc(-c3ccc(Cl)cc3)c2n1,.,.,.
Clc1ccc(-c2nnn3c2nc(NCc2ccc4c(c2)OCO4)c2ccccc23)cc1,.,/,.
CC(=O)OCC1OC(C#CC(C)(C)C)C=CC1OC(C)=O (stereo not drawn),.[9.22 µM],/,.[9.22 µM]
CC(C)(C)OC(=O)N1CCC(c2c(C(=O)NC3CCCCC3)cnn2-c2cccc(F)c2)CC1,.,/,.

# Source: PubChem
